A549 viability: Nrf2 qHTS screen for inhibitors: counterscreen for cytotoxicity; A549 ARE-Fluc cells, CellTiter-Fluor viability, 18-24 h; Potency, µM (titrated, usually from 46 µM), actives largely listed as inhibitors; hit rate 0.16% among 390,000
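Cytotoxicity counterscreen: CellTiter-Fluor fluorescence was measured in A549 ARE_Fluc cells after 18-24 h of compound exposure in a concentration series. The subsequent BugLite luminescent read reports ARE-luciferase activity.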
Nrf2 block: Nrf2 qHTS screen for inhibitors; hit rate 2.1% among 360,000; A549 ARE-Fluc reporter, luciferase luminescence, 18-24 h; Potency, µM (doses to about 46 µM), hits mostly inhibitors; also: nearly all actives have a fitted effect of over 60% in size
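Reporter: ARE-Fluc in A549. Exposure: 18-24 h, 37 °C, 5% CO2, 5% FBS OPTI-MEM. Readouts: fluorescent cytotoxicity (CellTiter-Fluor), then luminescent Nrf2 signal after BugLite.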
HepG2 tox: qHTS for Inhibitors of TGF-b: Cytotox Counterscreen | HepG2 CAGA-GFP viability, ATP luminescence, 18 h | Potency, µM (titrated, usually from 46.1 µM), most hits filed as cytotoxic | hit rate 0.76% among 410,000 | AID 588856, 2011
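HepG2 CAGA-GFP cells (1000/well, DMEM with 1% FBS) received compound, then TGF-beta at 500 pg/mL final, and were incubated 18 hours at 37 degrees C. Viability was read by CellTiter-Glo luminescence. Media-only wells were set as complete cell-killing and DMSO as no toxicity.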
S2 tox: Viability Counterscreen for Primary qHTS for Inhibitors of ATXN expression | S2 cells (HEK-293 line with an ATXN2-luciferase reporter) viability, CellTiter-Fluor protease fluorescence, 24 h | hit rate 0.49% among 400,000 | AID 651635, 2014 | Potency, µM (highest dose often 56.7 µM), most hits filed as cytotoxic; also: nearly all actives have a fitted effect of over 40% in size
ATXN2 expr inh: Primary qHTS for Inhibitors of ATXN expression | HEK-293 ATXN2-luciferase reporter, luminescence, 24 h | Potency, µM (top dose mostly 57 µM), usual class: inhibitors | hit rate 0.72% among 360,000 | AID 1745845, 2022; also: nearly all actives have a fitted effect of over 55% in size
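ATXN2-luciferase reporter cells (luciferase flanked by upstream and downstream ATXN2 gene portions) were treated 24 h at 37 °C with compounds at up to 57 uM. SteadyGlo luminescence gave expression; GF-AFC fluorescence gave viability.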
TGFb inhibitor: qHTS for Inhibitors of TGF-b | hit rate 1.2% among 410,000 | HepG2 CAGA-GFP TGF-b/SMAD3 reporter, GFP fluorescence, 18 h; TGF-beta stimulated, 500 pg/mL final | Potency, µM (highest dose often 46.1 µM), most hits filed as inhibitors | AID 588855, 2011; also: nearly all actives have a fitted effect of over 65% in size
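Inhibition of TGF-beta-driven CAGA-GFP reporter expression in HEPG2 cells is measured by cellular GFP fluorescence after 18 h stimulation with 500 pg/mL recombinant TGF-beta in 1% FBS medium at 37 degrees C.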
Each line names hits and unclear results; the compound was inactive in the other large screens. An excerpt weighted towards active compounds, which were near 3.8% of everything screened. Calls follow the shape of the dose curve; as a rule, active = well fitted curve in the direction sought with a large enough effect; inconclusive = small, poorly fitted or top-dose-only effect, or another doubt; inactive = no such curve, though single readings can be large; an effect the other way counts as inactive or inconclusive.

Cc1ccc(Nc2nc(N)c([N+](=O)[O-])c(NCc3ccco3)n2)cc1C	S2 tox inconclusive, TGFb inhibitor 16µM
CCOc1ccc(CN(C)C(=O)c2ccc3c(c2)NC(=O)C(C)S3)cc1OC (stereo unspecified)	Nrf2 block 16µM (no result: ATXN2 expr inh)
COc1cc(NC(=O)c2ccc(Cl)cc2Cl)ccc1-c1cc2ccccc2oc1=O	A549 viability inconclusive, HepG2 tox 11.2µM, TGFb inhibitor 12.6µM
CC(=O)N1c2ccc(S(=O)(=O)NCC3CCC(C(=O)Nc4cc(C)ccn4)CC3)cc2CC1C (stereo unspecified)	A549 viability inconclusive, Nrf2 block 23.1µM, ATXN2 expr inh inconclusive, TGFb inhibitor inconclusive
CN(C)S(=O)(=O)N1CCC(n2c(C(F)(F)F)nc3cccnc32)CC1	Nrf2 block inconclusive
O=C(O)c1ccccc1C(=O)NCC(O)COc1ccc(Cl)cc1 (stereo unspecified)	none
COc1ccc(/C=C2\CCCC3C2=NN(C(=O)COC(=O)CNC(=O)c2ccccc2)C3c2ccc(OC)cc2)cc1 (stereo unspecified)	Nrf2 block 13µM (no result: A549 viability)
CCOC(=O)CC1C(=O)NCCN1C1CCCC1 (stereo unspecified)	none
COc1ccc(OC)c(NC(=O)C2(C)CCN2C(=O)C2(c3ccc(Cl)cc3)CCC2)c1 (stereo unspecified)	TGFb inhibitor inconclusive (no result: A549 viability, Nrf2 block)
c1ccc(-c2csc3ncnc(Sc4nnnn4-c4ccccc4)c23)cc1	TGFb inhibitor 11.2µM (no result: A549 viability, Nrf2 block, S2 tox, ATXN2 expr inh)
CC1COC2(CCN(c3nc(=O)c4cc(C(F)(F)F)cc([N+](=O)[O-])c4s3)CC2)O1 (stereo unspecified)	none (no result: A549 viability, Nrf2 block, HepG2 tox, S2 tox, TGFb inhibitor)
COc1ccc(C)cc1NC(=O)N1CCCn2nc(C)cc21	Nrf2 block inconclusive
COc1ccc(/C=N/NC(=O)c2cc(C(C)(C)C)[nH]n2)cc1COc1ccc(F)cc1F	A549 viability inconclusive, Nrf2 block 21µM, TGFb inhibitor inconclusive
Cc1cc(-c2ccccc2)nc(N/N=C/c2ccccc2)n1	Nrf2 block inconclusive, ATXN2 expr inh inconclusive, TGFb inhibitor inconclusive
N#CC1=C(N)Oc2c(ccc3cccnc23)C1c1ccccc1 (stereo unspecified)	S2 tox inconclusive, TGFb inhibitor inconclusive
O=C(OCn1ncc(Cl)c(Cl)c1=O)c1ccc(C(F)(F)F)cc1	HepG2 tox 10µM, S2 tox inconclusive, ATXN2 expr inh inconclusive
Cc1ccc(Cl)cc1N1CCN(C(=O)C2CCCN(Cc3nc(-c4cccc(Cl)c4)oc3C)C2)CC1 (stereo unspecified)	Nrf2 block inconclusive, S2 tox inconclusive, ATXN2 expr inh inconclusive
COc1ccc(-c2[nH]c(-c3ccccc3)nc2SCC(=O)Nc2ccc3c(c2)OCO3)cc1	A549 viability inconclusive, Nrf2 block inconclusive, S2 tox inconclusive, ATXN2 expr inh inconclusive, TGFb inhibitor inconclusive
C[C@H](CO)N1C[C@H](C)[C@H](CN(C)Cc2ccc(-c3ccccc3)cc2)Oc2ccc(NS(=O)(=O)c3ccccc3)cc2CC1=O	Nrf2 block inconclusive, HepG2 tox 11µM, S2 tox inconclusive, ATXN2 expr inh inconclusive, TGFb inhibitor inconclusive
O=C(N/N=C/C1CC2C=CC1C2)c1ccccc1O (stereo unspecified)	none (no result: ATXN2 expr inh)
CCN(CC)S(=O)(=O)c1cccc(NC(=O)CCNC(=O)c2ccc([N+](=O)[O-])cc2)c1	Nrf2 block 23.1µM
COc1cccc(CN2CCN(Cc3cc4ccccc4[nH]3)CC2CCO)c1 (stereo unspecified)	TGFb inhibitor 22µM (no result: ATXN2 expr inh)
CCOC(=O)N1CCN(C2CCCN(C(=O)c3ccccc3N(C)C)C2)CC1 (stereo unspecified)	none
COc1cc(-c2oc3ccc(C)cc3c(=O)c2O)cc(OC)c1OC	ATXN2 expr inh inconclusive, TGFb inhibitor 2.5µM (no result: S2 tox)
COc1ccc(C(C#N)CC(=O)c2ccc(OC)c(OCc3ccccc3)c2)cc1OC (stereo unspecified)	S2 tox inconclusive (no result: A549 viability, Nrf2 block, ATXN2 expr inh)
Cc1ccc(C2C(/C=C3/SC(=S)NC3=O)=C(c3cccs3)Oc3ccccc32)cc1 (stereo unspecified)	A549 viability 10µM, Nrf2 block 13µM, TGFb inhibitor inconclusive
O=C(CC1C[C@H](C(=O)N2CCOCC2)[C@@]2(CCC3CCCC3)c3[nH]c4ccccc4c3CCN2C1=O)NCc1cccc(C(F)(F)F)c1 (stereo partly specified)	none
CC(C)(C)c1ccc(OCCNCc2ccccc2)cc1	none
Cc1cc(C)c(NC(N)=S)c(C)c1	none
CN(C)CCNC(=O)c1ccc(COc2ccc(Cl)cc2Cl)cc1	HepG2 tox 11µM, S2 tox inconclusive, ATXN2 expr inh inconclusive, TGFb inhibitor inconclusive
CCOc1ccc2noc3c2c1C(=O)c1ccccc1-3	TGFb inhibitor inconclusive
Brc1ccc(/C=N/Nc2ccccn2)cc1	Nrf2 block inconclusive, TGFb inhibitor inconclusive
COc1ccc(NC(=O)Oc2cc(C)ccc2C(C)C)cc1	none
COc1ccccc1-c1csc2ncnc(Sc3nnnn3C)c12	Nrf2 block inconclusive, TGFb inhibitor inconclusive
COc1cc(N2CN=c3s/c(=C\c4ccccn4)c(=O)n3C2)cc(OC)c1OC	none
C=C1C(=O)O[C@@H]2[C@H]1[C@@H](OC(=O)/C(C)=C/C)C/C(C)=C\C(=O)/C=C(\C)[C@@H]2O	A549 viability inconclusive, Nrf2 block 21µM, HepG2 tox 11µM, S2 tox 10µM, ATXN2 expr inh 6.3µM, TGFb inhibitor 7.1µM
Cn1c(SCc2ccccc2)nc2ccsc2c1=O	Nrf2 block 16µM
C=CCOc1ccc(CN(C)CC(O)COc2cccc3ccccc23)cc1 (stereo unspecified)	A549 viability inconclusive, HepG2 tox 12.6µM, TGFb inhibitor 17.8µM
COc1ccc(CNC(=O)CSc2nnc3c(n2)[nH]c2ccc(C)cc23)cc1	none
CN(C)c1ccc(C(C[N+](=O)[O-])c2c(N)n(C)c(=O)n(C)c2=O)c(F)c1C#N (stereo unspecified)	Nrf2 block inconclusive, HepG2 tox 11µM, TGFb inhibitor inconclusive (no result: S2 tox, ATXN2 expr inh)
CCOC(=O)N1CCN(C(=O)C(NC(=O)c2ccc(C(C)(C)C)cc2)C(C)C)CC1 (stereo unspecified)	none
Cc1cc(C)c(OCCCCNCc2ccccc2)c(Cl)c1	A549 viability inconclusive, HepG2 tox 11.2µM, TGFb inhibitor inconclusive (no result: S2 tox)
O=C1Nc2ccccc2C1(c1ccc(O)cc1)c1ccc(O)cc1	none (no result: A549 viability, Nrf2 block, HepG2 tox, TGFb inhibitor)
O=C(COc1ccc(S(=O)(=O)NC2CCCCC2)cc1)N1CCN(c2ccc(F)cc2)CC1	Nrf2 block 15µM, S2 tox inconclusive, ATXN2 expr inh inconclusive, TGFb inhibitor inconclusive
O=C(CCS(=O)(=O)c1ccccc1)Nc1nc2cc3c(cc2s1)OCCO3	Nrf2 block inconclusive, TGFb inhibitor 13µM
Cc1ccc(-c2nnc(SCC(=O)N/N=C/c3ccc(C)s3)n2-c2ccc(C)cc2)cc1	A549 viability inconclusive, Nrf2 block 20.6µM, S2 tox inconclusive, TGFb inhibitor inconclusive
Cc1cccc(-n2ncc3c2CCCC3NC(=O)CCc2ccncc2)c1C (stereo unspecified)	Nrf2 block 5.8µM
CCC(C)c1ccccc1NC(=O)COC(=O)c1ccc2[nH]c3c(c2c1)CCCC3 (stereo unspecified)	A549 viability inconclusive, Nrf2 block 21µM, S2 tox inconclusive, ATXN2 expr inh inconclusive, TGFb inhibitor inconclusive
